Results from article PMC11006913.
Positions count from the first letter of the chain named.

How the values were obtained:
Experiment in all cases: PBM; 200 nM protein, PBS
Conditions in all cases: dsDNA, one strand shown
SIX6 [1] = molecular target: T1, SIX6 (Homo sapiens, UniProt O95475 114-200, L167I)
T1 sequence: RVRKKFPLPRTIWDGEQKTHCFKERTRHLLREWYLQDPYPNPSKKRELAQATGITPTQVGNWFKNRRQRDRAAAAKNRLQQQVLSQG

SIX6 [2] = molecular target: T2, SIX6 (Homo sapiens, UniProt O95475 114-200, L143V)
T2 sequence: T1 sequence with L30V, I54L

SIX6 [3] = molecular target: T3, SIX6 (Homo sapiens, UniProt O95475 114-200, H141N)
T3 sequence: T1 sequence with H28N, I54L

SIX6 [4] = molecular target: T4, SIX6 (Homo sapiens, UniProt O95475 114-200, T165P)
T4 sequence: T1 sequence with T52P, I54L

SIX6 [5] = molecular target: T5, SIX6 (Homo sapiens, UniProt O95475 114-200, L167M)
T5 sequence: T1 sequence with I54M

SIX6 [6] = molecular target: T6, SIX6 (Homo sapiens, UniProt O95475 114-200, L143M)
T6 sequence: T1 sequence with L30M, I54L

SIX6 [7] = molecular target: T7, SIX6 (Homo sapiens, UniProt O95475 114-200, L143I)
T7 sequence: T1 sequence with L30I, I54L

SIX6 [8] = molecular target: T8, SIX6 (Homo sapiens, UniProt O95475 114-200, T165G)
T8 sequence: T1 sequence with T52G, I54L

SIX6 [9] = molecular target: T9, SIX6 (Homo sapiens, UniProt O95475 114-200, T139Q)
T9 sequence: T1 sequence with T26Q, I54L

SIX6 [10] = molecular target: T10, SIX6 (Homo sapiens, UniProt O95475 114-200, T165A)
T10 sequence: T1 sequence with T52A, I54L

SIX6 [11] = molecular target: T11, SIX6 (Homo sapiens, UniProt O95475 114-200, L167V)
T11 sequence: T1 sequence with I54V

SIX6 [12] = molecular target: T12, SIX6 (Homo sapiens, UniProt O95475 114-200)
T12 sequence: T1 sequence with I54L

SIX6 [13] = molecular target: T13, SIX6 (Homo sapiens, UniProt O95475 114-200, T165I)
T13 sequence: T1 sequence with T52I, I54L

Sequence | binding signal (SIX6 [1]) | binding signal (SIX6 [2]) | binding signal (SIX6 [3]) | binding signal (SIX6 [4]) | binding signal (SIX6 [5]) | binding signal (SIX6 [6]) | binding signal (SIX6 [7]) | binding signal (SIX6 [8]) | binding signal (SIX6 [9]) | binding signal (SIX6 [10]) | binding signal (SIX6 [11]) | binding signal (SIX6 [12]) | binding signal (SIX6 [13])
CCATATAC | 10.3 upbm affinity estimate (log intensity, higher = more binding, comparable within an allelic series) | 10.1 upbm affinity estimate (log intensity, higher = more binding, comparable within an allelic series) | 10.3 upbm affinity estimate (log intensity, higher = more binding, comparable within an allelic series) | 9.82 upbm affinity estimate (log intensity, higher = more binding, comparable within an allelic series) | 10.3 upbm affinity estimate (log intensity, higher = more binding, comparable within an allelic series) | 10.4 upbm affinity estimate (log intensity, higher = more binding, comparable within an allelic series) | 10.1 upbm affinity estimate (log intensity, higher = more binding, comparable within an allelic series) | 10.4 upbm affinity estimate (log intensity, higher = more binding, comparable within an allelic series) | 10.5 upbm affinity estimate (log intensity, higher = more binding, comparable within an allelic series) | 10.3 upbm affinity estimate (log intensity, higher = more binding, comparable within an allelic series) | 10.2 upbm affinity estimate (log intensity, higher = more binding, comparable within an allelic series) | 10.4 upbm affinity estimate (log intensity, higher = more binding, comparable within an allelic series) | 10.3 upbm affinity estimate (log intensity, higher = more binding, comparable within an allelic series)
GATATACC | 11.1 upbm affinity estimate (log intensity, higher = more binding, comparable within an allelic series) | 10.4 upbm affinity estimate (log intensity, higher = more binding, comparable within an allelic series) | 11.2 upbm affinity estimate (log intensity, higher = more binding, comparable within an allelic series) | 9.81 upbm affinity estimate (log intensity, higher = more binding, comparable within an allelic series) | 10.9 upbm affinity estimate (log intensity, higher = more binding, comparable within an allelic series) | 11 upbm affinity estimate (log intensity, higher = more binding, comparable within an allelic series) | 10.5 upbm affinity estimate (log intensity, higher = more binding, comparable within an allelic series) | 11.1 upbm affinity estimate (log intensity, higher = more binding, comparable within an allelic series) | 11.2 upbm affinity estimate (log intensity, higher = more binding, comparable within an allelic series) | 11.1 upbm affinity estimate (log intensity, higher = more binding, comparable within an allelic series) | 10.9 upbm affinity estimate (log intensity, higher = more binding, comparable within an allelic series) | 11 upbm affinity estimate (log intensity, higher = more binding, comparable within an allelic series) | 11.1 upbm affinity estimate (log intensity, higher = more binding, comparable within an allelic series)
CGTATCAA | 11.1 upbm affinity estimate (log intensity, higher = more binding, comparable within an allelic series) | 10.2 upbm affinity estimate (log intensity, higher = more binding, comparable within an allelic series) | 11.2 upbm affinity estimate (log intensity, higher = more binding, comparable within an allelic series) | 9.64 upbm affinity estimate (log intensity, higher = more binding, comparable within an allelic series) | 10.6 upbm affinity estimate (log intensity, higher = more binding, comparable within an allelic series) | 11.1 upbm affinity estimate (log intensity, higher = more binding, comparable within an allelic series) | 10.3 upbm affinity estimate (log intensity, higher = more binding, comparable within an allelic series) | 11.1 upbm affinity estimate (log intensity, higher = more binding, comparable within an allelic series) | 11 upbm affinity estimate (log intensity, higher = more binding, comparable within an allelic series) | 11.1 upbm affinity estimate (log intensity, higher = more binding, comparable within an allelic series) | 10.9 upbm affinity estimate (log intensity, higher = more binding, comparable within an allelic series) | 10.9 upbm affinity estimate (log intensity, higher = more binding, comparable within an allelic series) | 11 upbm affinity estimate (log intensity, higher = more binding, comparable within an allelic series)
CCCCGAGG | 8.95 upbm affinity estimate (log intensity, higher = more binding, comparable within an allelic series) | 8.89 upbm affinity estimate (log intensity, higher = more binding, comparable within an allelic series) | 8.99 upbm affinity estimate (log intensity, higher = more binding, comparable within an allelic series) | 8.94 upbm affinity estimate (log intensity, higher = more binding, comparable within an allelic series) | 9.01 upbm affinity estimate (log intensity, higher = more binding, comparable within an allelic series) | 9.07 upbm affinity estimate (log intensity, higher = more binding, comparable within an allelic series) | 8.96 upbm affinity estimate (log intensity, higher = more binding, comparable within an allelic series) | 9.07 upbm affinity estimate (log intensity, higher = more binding, comparable within an allelic series) | 9.12 upbm affinity estimate (log intensity, higher = more binding, comparable within an allelic series) | 8.94 upbm affinity estimate (log intensity, higher = more binding, comparable within an allelic series) | 9 upbm affinity estimate (log intensity, higher = more binding, comparable within an allelic series) | 8.97 upbm affinity estimate (log intensity, higher = more binding, comparable within an allelic series) | 8.96 upbm affinity estimate (log intensity, higher = more binding, comparable within an allelic series)
GATATCAA | 11.4 upbm affinity estimate (log intensity, higher = more binding, comparable within an allelic series) | 10.5 upbm affinity estimate (log intensity, higher = more binding, comparable within an allelic series) | 11.3 upbm affinity estimate (log intensity, higher = more binding, comparable within an allelic series) | 10 upbm affinity estimate (log intensity, higher = more binding, comparable within an allelic series) | 10.8 upbm affinity estimate (log intensity, higher = more binding, comparable within an allelic series) | 11 upbm affinity estimate (log intensity, higher = more binding, comparable within an allelic series) | 10.3 upbm affinity estimate (log intensity, higher = more binding, comparable within an allelic series) | 11.3 upbm affinity estimate (log intensity, higher = more binding, comparable within an allelic series) | 11.1 upbm affinity estimate (log intensity, higher = more binding, comparable within an allelic series) | 11.3 upbm affinity estimate (log intensity, higher = more binding, comparable within an allelic series) | 11.1 upbm affinity estimate (log intensity, higher = more binding, comparable within an allelic series) | 11.1 upbm affinity estimate (log intensity, higher = more binding, comparable within an allelic series) | 11.1 upbm affinity estimate (log intensity, higher = more binding, comparable within an allelic series)
GTATCAGA | 11.1 upbm affinity estimate (log intensity, higher = more binding, comparable within an allelic series) | 10.3 upbm affinity estimate (log intensity, higher = more binding, comparable within an allelic series) | 11.1 upbm affinity estimate (log intensity, higher = more binding, comparable within an allelic series) | 9.63 upbm affinity estimate (log intensity, higher = more binding, comparable within an allelic series) | 10.6 upbm affinity estimate (log intensity, higher = more binding, comparable within an allelic series) | 10.9 upbm affinity estimate (log intensity, higher = more binding, comparable within an allelic series) | 10.2 upbm affinity estimate (log intensity, higher = more binding, comparable within an allelic series) | 11.1 upbm affinity estimate (log intensity, higher = more binding, comparable within an allelic series) | 11.1 upbm affinity estimate (log intensity, higher = more binding, comparable within an allelic series) | 11.1 upbm affinity estimate (log intensity, higher = more binding, comparable within an allelic series) | 10.9 upbm affinity estimate (log intensity, higher = more binding, comparable within an allelic series) | 10.9 upbm affinity estimate (log intensity, higher = more binding, comparable within an allelic series) | 10.8 upbm affinity estimate (log intensity, higher = more binding, comparable within an allelic series)
